These results are taken from PubChem BioAssay (EPA / NIEHS).

Inconclusive results are not listed. The source made the active and inactive calls. Rule for the calls, unless noted: active = hit-call score of the fitted dose curve at least 0.9, where 1 is the maximum; inactive = score below 0.9.

The nature of experiment [1]: BSK_4H_Eotaxin3: BioMAP Diversity Plus: 4H Assay for Eotaxin 3 Biomarker Activity (AID 2283000).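 For outcome: CCL26 protein level quantified by ELISA in parallel with SRB cytotoxicity check.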 The settings on record: primary human endothelial cells (HUVEC); actives raise or lower the signal. An outline of the steps:
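HUVEC, 24 h post-dose, ELISA for Eotaxin-3/CCL26. Gain or loss of signal fitted bidirectionally vs DMSO baseline.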

Experiment [2] deals with human Peroxisome Proliferator-activated Receptor alpha (PPARa), PPARA (gene 5465) (UniProt Q07869). Put plainly: ATG_PPARa_TRANS: Attagene TRANS-FACTORIAL HepG2 Assay for human Peroxisome Proliferator-activated Receptor alpha (PPARa) (AID 2283001; active = hit-call score of the fitted dose curve at least 0.9, where 1 is the maximum). An outline of the steps: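 Gain-of-signal endpoint: reporter mRNA induction relative to DMSO, detected by fluorescent RT-PCR and capillary electrophoresis. HepG2 cells transiently carried GAL4-UAS-driven reporter units plus NR-Gal4 fusion; exposure lasted 24 h.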
human Peroxisome Proliferator-activated Receptor alpha (PPARa), PPARA (gene 5465), sequence (Q07869 whole entry, looked up, the tested form may be a part): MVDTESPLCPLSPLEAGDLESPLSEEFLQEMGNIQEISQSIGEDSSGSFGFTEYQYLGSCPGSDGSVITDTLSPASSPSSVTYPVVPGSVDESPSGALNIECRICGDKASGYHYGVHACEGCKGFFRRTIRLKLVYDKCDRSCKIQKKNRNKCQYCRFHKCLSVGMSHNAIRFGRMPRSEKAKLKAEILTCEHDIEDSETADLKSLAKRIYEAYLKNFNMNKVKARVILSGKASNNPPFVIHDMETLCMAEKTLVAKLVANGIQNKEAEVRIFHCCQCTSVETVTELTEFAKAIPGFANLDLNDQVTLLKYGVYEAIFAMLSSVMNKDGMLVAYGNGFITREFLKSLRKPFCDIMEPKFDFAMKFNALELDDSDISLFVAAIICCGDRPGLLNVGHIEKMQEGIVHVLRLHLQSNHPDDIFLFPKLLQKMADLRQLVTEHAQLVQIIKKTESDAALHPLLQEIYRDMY

Experiment [3] is described as follows: BSK_3C_Proliferation: Cell Proliferation Assessment in the BioMAP Diversity Plus: 3C Assay (AID 2283006). As to conditions: primary human endothelial cells (HUVEC). The essentials: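 Read-out is total protein by SRB absorbance at 560 nm, taken as a proxy for relative cell number. Primary human umbilical vein endothelium cultured below confluence was dosed for 48 h, TCA-fixed and SRB-stained; curves were fitted bidirectionally versus DMSO.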

In experiment [4] the target is Nuclear receptor subfamily 1 group I member 2 (Homo sapiens) (UniProt O75469). Put plainly: ATG_PXR_TRANS: Attagene TRANS-FACTORIAL HepG2 Assay for human Pregnane X Receptor (PXR) (AID 2283008; active = hit-call score of the fitted dose curve at least 0.9, where 1 is the maximum). An outline of the steps: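 Fluorescence intensity of FAM-labelled, HpaI-digested reporter amplicons, separated by capillary electrophoresis, quantifies induction. HepG2 cells with PXR-Gal4 trans-reporter system were exposed 24 h; DMSO defines baseline.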
Nuclear receptor subfamily 1 group I member 2 (Homo sapiens), sequence (O75469 whole entry, looked up, the tested form may be a part): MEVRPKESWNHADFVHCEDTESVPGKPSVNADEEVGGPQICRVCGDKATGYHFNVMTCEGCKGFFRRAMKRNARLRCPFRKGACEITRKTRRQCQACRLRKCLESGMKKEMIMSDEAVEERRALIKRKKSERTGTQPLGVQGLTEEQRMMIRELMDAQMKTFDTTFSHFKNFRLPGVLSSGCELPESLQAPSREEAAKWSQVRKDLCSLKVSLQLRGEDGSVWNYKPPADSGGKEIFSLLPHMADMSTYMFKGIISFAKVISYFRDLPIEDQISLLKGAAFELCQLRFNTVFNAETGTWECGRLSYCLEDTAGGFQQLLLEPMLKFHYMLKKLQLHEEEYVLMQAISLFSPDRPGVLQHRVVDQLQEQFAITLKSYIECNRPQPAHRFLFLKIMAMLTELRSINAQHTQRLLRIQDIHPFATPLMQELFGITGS

The target in experiment [5] is human RAR-related Orphan Receptor gamma (RORg), RORC (gene 6097) (UniProt P51449). Kind of experiment: ATG_RORg_TRANS: Attagene TRANS-FACTORIAL HepG2 Assay for human RAR-related Orphan Receptor gamma (RORg) (AID 2283011; active = hit-call score of the fitted dose curve at least 0.9, where 1 is the maximum). An outline of the steps: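 Readout: reporter transcript induction (RT-PCR, fluorescent primer extension, capillary electrophoresis) after 24 h compound exposure of transiently transfected HepG2 cells carrying a RORg-Gal4 chimera and GAL4-UAS reporters; DMSO served as baseline, with increasing signal fitted.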
human RAR-related Orphan Receptor gamma (RORg), RORC (gene 6097), sequence (P51449 whole entry, looked up, the tested form may be a part): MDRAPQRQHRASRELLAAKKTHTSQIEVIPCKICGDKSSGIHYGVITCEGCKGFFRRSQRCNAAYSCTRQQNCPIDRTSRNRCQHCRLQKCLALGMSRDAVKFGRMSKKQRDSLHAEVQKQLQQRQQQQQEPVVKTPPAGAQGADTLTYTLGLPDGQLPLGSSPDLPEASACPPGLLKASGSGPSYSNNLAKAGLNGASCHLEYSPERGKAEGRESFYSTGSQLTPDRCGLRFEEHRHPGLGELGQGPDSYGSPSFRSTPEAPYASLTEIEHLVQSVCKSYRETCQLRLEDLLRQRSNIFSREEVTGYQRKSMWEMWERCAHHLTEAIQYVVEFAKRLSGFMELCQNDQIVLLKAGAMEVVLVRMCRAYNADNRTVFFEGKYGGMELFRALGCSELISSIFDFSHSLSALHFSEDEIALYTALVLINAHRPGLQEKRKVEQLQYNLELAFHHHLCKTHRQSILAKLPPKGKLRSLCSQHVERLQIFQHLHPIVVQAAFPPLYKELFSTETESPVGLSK

The target in experiment [6] is Retinoic acid receptor RXR-alpha (Homo sapiens) (UniProt P19793). Kind of experiment: ATG_RXRa_TRANS: Attagene TRANS-FACTORIAL HepG2 Assay for human Retinoid X Receptor alpha (RXRa) (AID 2283012; active = hit-call score of the fitted dose curve at least 0.9, where 1 is the maximum). The essentials:
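Transient transfection of human HepG2 with multiple GAL4-UAS reporter constructs; 24 h compound exposure; total RNA isolated, reverse-transcribed, PCR-amplified, 6-FAM labelled, HpaI-cut, resolved by capillary electrophoresis. Positive-direction fit versus DMSO.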

The target of experiment [7] is human Retinoid X Receptor beta (RXRb), RXRB (gene 6257) (UniProt P28702). Put plainly: ATG_RXRb_TRANS: Attagene TRANS-FACTORIAL HepG2 Assay for human Retinoid X Receptor beta (RXRb) (AID 2283013; active = hit-call score of the fitted dose curve at least 0.9, where 1 is the maximum). An outline of the steps:
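Transfect HepG2 with GAL4-UAS multi-reporter constructs (chimeric NR-Gal4, TRANS format); dose compound 24 h; isolate RNA, RT-PCR, FAM primer extension, HpaI digest; quantify by capillary electrophoresis; positive direction vs DMSO.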

Read-out in experiment [8]: E-selectin (Homo sapiens) (UniProt P16581)
Put plainly: BSK_3C_Eselectin: BioMAP Diversity Plus: 3C Assay for Eselectin Biomarker Activity (AID 2283015).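 For outcome: cell surface E-selectin protein quantified by ELISA 24 h after dosing.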 The settings on record: primary human endothelial cells (HUVEC); actives raise or lower the signal. An outline of the steps:
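Primary human umbilical vein endothelial cells (3C system) were dosed with chemical and cell-surface E-selectin measured by ELISA 24 h later. Bidirectional curve fitting used DMSO as negative control and baseline.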

Read-out in experiment [9]: Monocyte Chemoattractant Protein-1 (MCP1), CCL2 (gene 6347)
Put plainly: BSK_3C_MCP1: BioMAP Diversity Plus: 3C Assay for Monocyte Chemoattractant Protein-1 (MCP1) Biomarker Activity (AID 2283017). The settings on record: primary human endothelial cells (HUVEC); actives raise or lower the signal. The essentials: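 Primary human umbilical vein endothelial cells (3C system) were exposed to test chemical for 24 h, after which MCP-1 was quantified by ELISA. Activity was fitted bidirectionally against DMSO as negative control and baseline.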

Read-out in experiment [10]: Monocyte Chemoattractant Protein-1 (MCP1), CCL2 (gene 6347)
Kind of experiment: BSK_4H_MCP1: BioMAP Diversity Plus: 4H Assay for Monocyte Chemoattractant Protein-1 (MCP1) Biomarker Activity (AID 2283018). As to conditions: primary human endothelial cells (HUVEC); actives raise or lower the signal. The essentials: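 ELISA read-out of MCP-1 from human vascular endothelial primary cells taken at 24 hours after compound exposure. Activity was fitted in both directions relative to DMSO, which served as negative control.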

Read-out in experiment [11]: Human Leukocyte Antigen - DR isotype (HLADR), HLA-DRA (gene 3122)
Put plainly: BSK_3C_HLADR: BioMAP Diversity Plus: 3C Assay for Human Leukocyte Antigen - DR isotype (HLADR) Biomarker Activity (AID 2283019).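 For outcome: ELISA of cell-surface HLA-DR on HUVEC 24 h after dosing.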 The settings on record: primary human endothelial cells (HUVEC); actives raise or lower the signal. The essentials:
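Primary human umbilical vein endothelial cells (3C system) were dosed with compound and cell-surface HLA-DR was quantified by ELISA at 24 h. Activity was fitted bidirectionally against DMSO as negative control and baseline.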

Read-out in experiment [12]: Interleukin-8 (IL8), CXCL8 (gene 3576)
Kind of experiment: BSK_3C_IL8: BioMAP Diversity Plus: 3C Assay for Interleukin-8 (IL8) Biomarker Activity (AID 2283020). The settings on record: primary human endothelial cells (HUVEC); actives raise or lower the signal. The essentials:
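ELISA read-out of IL-8 from human umbilical vein endothelium, measured 24 h after chemical dosing. Activity is expressed relative to DMSO negative control, with both increases and decreases fitted.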

Read-out in experiment [13]: Intercellular Adhesion Molecule 1 (ICAM1), ICAM1 (gene 3383)
Put plainly: BSK_3C_ICAM1: BioMAP Diversity Plus: 3C Assay for Intercellular Adhesion Molecule 1 (ICAM1) Biomarker Activity (AID 2283003). The settings on record: primary human endothelial cells (HUVEC); actives raise or lower the signal. An outline of the steps: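 ICAM-1 levels measured by ELISA after HUVEC cultures in the 3C system had been dosed for 24 h. Gain or loss of signal relative to DMSO was fitted in both directions.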

For experiment [14], the target named is Peroxisome proliferator-activated receptor gamma (Homo sapiens) (UniProt P37231). Kind of experiment: ATG_PPARg_TRANS: Attagene TRANS-FACTORIAL HepG2 Assay for human Peroxisome Proliferator-activated Receptor-gamma (PPARg) (AID 2283007; active = hit-call score of the fitted dose curve at least 0.9, where 1 is the maximum). An outline of the steps:
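Read-out: reporter mRNA induction, detected by fluorescence after RT-PCR and capillary electrophoresis. Transiently transfected human HepG2 liver cells carrying a chimeric NR-Gal4 construct were dosed for 24 h; activity was fitted upward relative to DMSO.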

Read-out in experiment [15]: Interleukin-1 alpha (IL1a), IL1A (gene 3552)
Put plainly: BSK_BE3C_IL1a: BioMAP Diversity Plus: BE3C Assay for Interleukin-1 alpha (IL1a) Biomarker Activity (AID 2283016). The settings on record: primary human bronchial epithelial cells; actives raise or lower the signal. The essentials: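 BE3C primary human bronchial epithelium; cpd 24 h; IL-1a by ELISA; bidirectional fit vs DMSO; parallel SRB (0.1% SRB, 10% TCA fix, 560 nm) for cytotoxicity.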

The target of experiment [16] is human RAR-related Orphan Receptor beta (RORb), RORB (gene 6096) (UniProt Q92753). Put plainly: ATG_RORb_TRANS: Attagene TRANS-FACTORIAL HepG2 Assay for human RAR-related Orphan Receptor beta (RORb) (AID 2283010; active = hit-call score of the fitted dose curve at least 0.9, where 1 is the maximum). An outline of the steps:
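Readout is reporter-gene mRNA induction, detected as fluorescence after RT-PCR and capillary electrophoresis, fitted for gain of signal against DMSO controls. Transiently transfected HepG2 liver cells carrying GAL4-UAS reporter constructs were treated for 24 hours.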

Experiment [17] has as its target human Retinoic Acid Receptor beta (RARb), RARB (gene 5915) (UniProt P10826). Kind of experiment: ATG_RARb_TRANS: Attagene TRANS-FACTORIAL HepG2 Assay for human Retinoic Acid Receptor beta (AID 2283004; active = hit-call score of the fitted dose curve at least 0.9, where 1 is the maximum). An outline of the steps: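 HepG2 cells transiently transfected with multiplexed GAL4-UAS reporter units expressing chimeric NR–Gal4 fusions; 24 h compound exposure. Reporter mRNA quantified by RT-PCR, 6-FAM labelling, HpaI digestion and capillary electrophoresis; gain-of-signal fitted against DMSO baseline.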

In experiment [18] the target is Retinoic acid receptor alpha (Homo sapiens) (UniProt P10276). Put plainly: ATG_RARa_TRANS: Attagene TRANS-FACTORIAL HepG2 Assay for human Retinoic Acid Receptor alpha (RARa) (AID 2283005; active = hit-call score of the fitted dose curve at least 0.9, where 1 is the maximum). An outline of the steps: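 HepG2 cells transiently transfected with multiple reporter units expressing chimeric RARα-GAL4 fusion, with GAL4-UAS-driven reporters. After 24 h compound exposure, reporter mRNA induction quantified by RT-PCR and capillary electrophoresis with fluorescent labeling; gain-of-signal fitted relative to DMSO control.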
Retinoic acid receptor alpha (Homo sapiens), sequence (P10276 whole entry, looked up, the tested form may be a part): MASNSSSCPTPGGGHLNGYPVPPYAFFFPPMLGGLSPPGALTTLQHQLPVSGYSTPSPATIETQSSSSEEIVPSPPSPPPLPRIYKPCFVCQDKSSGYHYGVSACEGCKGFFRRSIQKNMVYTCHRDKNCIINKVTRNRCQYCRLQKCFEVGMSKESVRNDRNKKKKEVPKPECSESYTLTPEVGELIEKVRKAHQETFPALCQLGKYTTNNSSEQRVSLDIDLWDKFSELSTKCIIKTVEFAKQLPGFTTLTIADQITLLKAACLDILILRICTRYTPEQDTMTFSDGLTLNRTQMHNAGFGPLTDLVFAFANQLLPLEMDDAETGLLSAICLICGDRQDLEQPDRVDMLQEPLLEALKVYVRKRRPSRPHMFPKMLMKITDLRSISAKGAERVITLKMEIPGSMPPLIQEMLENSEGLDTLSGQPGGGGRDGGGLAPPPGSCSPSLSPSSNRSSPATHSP

For experiment [19], the target named is human Retinoic Acid Receptor gamma (RARg), RARG (gene 5916) (UniProt P13631). Kind of experiment: ATG_RARg_TRANS: Attagene TRANS-FACTORIAL HepG2 Assay for human Retinoic Acid Receptor gamma (RARg) (AID 2283009; active = hit-call score of the fitted dose curve at least 0.9, where 1 is the maximum). The essentials:
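Transient transfection of HepG2 with multi-reporter constructs, then 24 h chemical treatment. Total RNA isolated, reverse-transcribed, PCR-amplified, fluorescently labelled and resolved by capillary electrophoresis; activity scored as mRNA induction versus DMSO.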

Retinoic acid receptor RXR-alpha (Homo sapiens), sequence (P19793 whole entry, looked up, the tested form may be a part): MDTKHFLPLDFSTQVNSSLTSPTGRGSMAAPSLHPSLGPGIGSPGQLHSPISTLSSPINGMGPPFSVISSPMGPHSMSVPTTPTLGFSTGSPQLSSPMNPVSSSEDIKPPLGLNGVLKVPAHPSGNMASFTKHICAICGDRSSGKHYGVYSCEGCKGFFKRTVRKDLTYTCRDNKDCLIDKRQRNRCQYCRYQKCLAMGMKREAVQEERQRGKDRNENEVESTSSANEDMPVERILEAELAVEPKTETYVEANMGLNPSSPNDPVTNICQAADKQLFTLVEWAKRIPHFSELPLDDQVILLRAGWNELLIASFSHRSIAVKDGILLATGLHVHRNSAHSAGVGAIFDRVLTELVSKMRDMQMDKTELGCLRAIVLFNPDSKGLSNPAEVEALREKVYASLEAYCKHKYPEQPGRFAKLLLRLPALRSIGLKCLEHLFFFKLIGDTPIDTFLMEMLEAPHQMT
E-selectin (Homo sapiens), sequence (P16581 whole entry, looked up): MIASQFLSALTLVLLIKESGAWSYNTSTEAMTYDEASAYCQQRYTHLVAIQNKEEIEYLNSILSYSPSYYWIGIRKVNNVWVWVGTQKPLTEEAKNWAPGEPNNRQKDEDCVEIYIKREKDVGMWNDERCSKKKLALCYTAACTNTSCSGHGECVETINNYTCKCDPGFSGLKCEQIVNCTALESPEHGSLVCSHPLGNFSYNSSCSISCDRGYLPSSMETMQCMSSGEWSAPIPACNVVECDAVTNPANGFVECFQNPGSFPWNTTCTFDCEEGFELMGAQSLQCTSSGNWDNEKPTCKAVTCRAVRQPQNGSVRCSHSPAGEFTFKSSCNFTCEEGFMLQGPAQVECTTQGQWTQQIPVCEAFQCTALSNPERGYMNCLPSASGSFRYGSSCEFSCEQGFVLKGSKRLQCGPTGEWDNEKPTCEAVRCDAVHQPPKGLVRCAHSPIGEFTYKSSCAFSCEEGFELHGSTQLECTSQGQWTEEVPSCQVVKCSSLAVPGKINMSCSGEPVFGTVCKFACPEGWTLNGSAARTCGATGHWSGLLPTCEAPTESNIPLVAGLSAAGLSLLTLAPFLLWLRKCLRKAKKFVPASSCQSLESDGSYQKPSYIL
human Retinoid X Receptor beta (RXRb), RXRB (gene 6257), sequence (P28702 whole entry, looked up, the tested form may be a part): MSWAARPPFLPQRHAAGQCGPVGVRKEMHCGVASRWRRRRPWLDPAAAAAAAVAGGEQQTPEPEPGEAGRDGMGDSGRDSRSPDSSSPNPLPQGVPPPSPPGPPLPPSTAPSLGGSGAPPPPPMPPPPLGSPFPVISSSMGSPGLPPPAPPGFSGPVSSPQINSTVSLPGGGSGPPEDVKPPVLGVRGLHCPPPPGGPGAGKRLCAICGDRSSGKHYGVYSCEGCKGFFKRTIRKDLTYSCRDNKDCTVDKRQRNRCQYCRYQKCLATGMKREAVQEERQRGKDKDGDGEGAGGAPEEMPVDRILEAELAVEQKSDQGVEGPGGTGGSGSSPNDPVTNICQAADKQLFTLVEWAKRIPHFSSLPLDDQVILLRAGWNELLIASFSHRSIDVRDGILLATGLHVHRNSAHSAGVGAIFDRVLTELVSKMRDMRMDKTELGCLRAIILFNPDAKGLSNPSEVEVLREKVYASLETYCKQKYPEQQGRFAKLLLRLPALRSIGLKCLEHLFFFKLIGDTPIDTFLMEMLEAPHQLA
human RAR-related Orphan Receptor beta (RORb), RORB (gene 6096), sequence (Q92753 whole entry, looked up, the tested form may be a part): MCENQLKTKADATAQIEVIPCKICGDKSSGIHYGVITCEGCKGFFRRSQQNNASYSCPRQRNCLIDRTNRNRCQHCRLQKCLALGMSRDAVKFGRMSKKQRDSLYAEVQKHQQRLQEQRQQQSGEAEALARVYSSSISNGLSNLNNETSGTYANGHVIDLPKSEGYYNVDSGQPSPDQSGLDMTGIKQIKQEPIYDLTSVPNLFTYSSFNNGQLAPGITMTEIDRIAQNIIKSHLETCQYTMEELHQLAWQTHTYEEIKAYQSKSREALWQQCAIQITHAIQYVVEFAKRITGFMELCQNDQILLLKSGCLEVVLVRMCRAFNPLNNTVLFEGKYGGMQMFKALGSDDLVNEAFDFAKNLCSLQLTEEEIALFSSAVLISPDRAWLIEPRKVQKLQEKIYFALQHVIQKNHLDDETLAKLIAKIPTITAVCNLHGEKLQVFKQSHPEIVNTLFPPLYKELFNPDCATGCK
Peroxisome proliferator-activated receptor gamma (Homo sapiens), sequence (P37231 whole entry, looked up, the tested form may be a part): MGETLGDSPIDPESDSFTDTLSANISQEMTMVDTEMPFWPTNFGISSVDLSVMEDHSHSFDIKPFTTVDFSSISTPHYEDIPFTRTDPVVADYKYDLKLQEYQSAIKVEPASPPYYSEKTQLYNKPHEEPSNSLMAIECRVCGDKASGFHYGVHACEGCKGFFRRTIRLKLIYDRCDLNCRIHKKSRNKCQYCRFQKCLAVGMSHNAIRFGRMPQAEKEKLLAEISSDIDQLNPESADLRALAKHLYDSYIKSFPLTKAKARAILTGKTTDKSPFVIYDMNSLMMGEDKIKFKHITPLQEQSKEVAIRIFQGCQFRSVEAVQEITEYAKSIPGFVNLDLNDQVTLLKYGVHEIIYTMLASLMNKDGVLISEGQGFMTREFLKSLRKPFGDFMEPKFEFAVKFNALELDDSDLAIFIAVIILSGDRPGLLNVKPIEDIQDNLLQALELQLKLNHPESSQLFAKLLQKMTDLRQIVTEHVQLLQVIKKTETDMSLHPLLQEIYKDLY
human Retinoic Acid Receptor gamma (RARg), RARG (gene 5916), sequence (P13631 whole entry, looked up): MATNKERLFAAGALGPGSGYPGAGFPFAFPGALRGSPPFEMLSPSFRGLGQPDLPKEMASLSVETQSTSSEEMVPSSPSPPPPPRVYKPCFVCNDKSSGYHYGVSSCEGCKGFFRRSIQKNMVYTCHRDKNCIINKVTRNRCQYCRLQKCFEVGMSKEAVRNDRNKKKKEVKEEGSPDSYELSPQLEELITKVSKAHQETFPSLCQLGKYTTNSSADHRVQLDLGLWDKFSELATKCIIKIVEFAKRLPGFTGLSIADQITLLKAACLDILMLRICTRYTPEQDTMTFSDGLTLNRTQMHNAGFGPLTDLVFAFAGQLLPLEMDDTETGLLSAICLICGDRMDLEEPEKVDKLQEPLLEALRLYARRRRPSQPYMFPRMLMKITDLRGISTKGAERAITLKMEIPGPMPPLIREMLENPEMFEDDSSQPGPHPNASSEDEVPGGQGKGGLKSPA

`CC(C)N1C(=O)c2ccccc2NS1(=O)=O`: the outcome in [1], in [2], in experiment [3], in experiment [4], in experiment [5] and in experiment [6] was inactive. In addition, the compound was classed as inactive in experiment [7], in experiment [8], in experiment [9], in experiment [10], in experiment [11] and in experiment [12].
Turning to `C=CCOC(=O)C(C)(C)OC(=O)c1cc(-n2c(=O)cc(C(F)(F)F)n(C)c2=O)ccc1Cl`, the result in [1], in experiment [13], in experiment [14], in experiment [4], in experiment [6] and in experiment [8] was inactive. For the same compound, the outcome in [9], in experiment [10] and in [12] was inactive. Besides, in [11], the AC50 (usually the concentration at which the activity in the assay is half-maximal) is 14.7 µM (active).
Consider `CO/N=C(/C1=NOCCO1)c1ccccc1Oc1ncnc(Oc2ccccc2Cl)c1F`, for which the concentration at half-maximal activity (AC50) is 27.8 µM (active) in [1]; 6.21 µM (active) in [8]; 20.1 µM (active) in experiment [9]; 9.24 µM (active) in experiment [11]; 20 µM (active) in [12]. Further, the outcome in experiment [13], in [4], in experiment [5], in experiment [7] and in experiment [15] was inactive.
For the compound `CC(C)N1C(=O)N(c2ccccc2)CSC1=NC(C)(C)C`, the AC50 in [1] is 31.2 µM (active); in [8], 16 µM (active); in experiment [9], 31.3 µM (active); in [10], 30.4 µM (active); in experiment [11] it was 31.8 µM (active); in experiment [12], 25.4 µM (active). Moreover, the outcome in [13], in experiment [4], in experiment [16], in [5] and in [6] was inactive.
For the compound `CCCC(=NOCC)C1=C(O)CC(CC(C)SCC)CC1=O` (configuration not stated), the result in [1], in experiment [17], in experiment [18], in [14], in [4] and in [19] was inactive. Further, the compound was classed as inactive in experiment [16], in [6], in experiment [8], in experiment [15], in experiment [9] and in experiment [10]. For the same compound, the outcome in [11] and in [12] was inactive.
